The source made the active and inactive calls. Rule for the calls: active = hit-call score of the fitted dose curve at least 0.9, where 1 is the maximum; inactive = score below 0.9.
Legend:
[1] = ATG_CRE_CIS: Attagene CIS-FACTORIAL HepG2 Assay for human cAMP Responsive Element (CRE) binding protein 3 (AID 2282926); conditions: HepG2 CRE cis-reporter, Attagene multiplexed mRNA; actives raise or lower the signal
In short: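 Human liver HepG2, transient MRTU transfection, 24 h compound exposure. Total RNA → oligo(dT) RT → PCR → 6-FAM primer extension → HpaI cut → CE. Activity called both directions vs DMSO.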

[2] = target: CCAAT/enhancer-binding protein beta (Homo sapiens) (UniProt P17676); assay: ATG_C_EBP_CIS: Attagene CIS-FACTORIAL HepG2 Assay for human CCAAT/Enhancer Binding Protein (C/EBP) beta (AID 2282927); conditions: HepG2 Attagene cis-factorial transcription factor reporter; actives raise or lower the signal
In short: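 Following a 24 h incubation with test chemical, transfected HepG2 cells yielded RNA whose reporter transcripts were quantified by RT-PCR and fluorescent capillary electrophoresis, with DMSO serving as baseline for bidirectional fitting.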

[3] = ATG_CMV_CIS: Attagene CIS-FACTORIAL HepG2 Assay for human CMV (Internal Marker) (AID 2282928); conditions: HepG2 CMV promoter reporter, transcription factor profiling; actives raise or lower the signal;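 note: endpoint acts as a background internal control marker rather than a target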
In short: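 HepG2 cells transiently transfected with multiple cis-regulated reporter units; 24 h compound exposure. Reporter mRNA quantified by RT-PCR, 6-FAM primer-extension labeling, HpaI digestion and capillary electrophoresis; bidirectional fitting against DMSO baseline.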

[4] = ATG_DR4_LXR_CIS: Attagene CIS-FACTORIAL HepG2 Assay for human Liver X Receptor (LXR), DR4 submotif (AID 2282929); conditions: HepG2 Attagene DR4 cis-reporter, mRNA transcription; actives raise or lower the signal
In short: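 Cells were transfected with multiple reporter transcription units, exposed to chemicals for 24 hours, then lysed for RNA. Reporter mRNA induction was measured by RT-PCR with capillary electrophoresis detection and fitted in both directions relative to DMSO.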

[5] = target: Aryl hydrocarbon receptor (Homo sapiens) (UniProt P35869); assay: ATG_Ahr_CIS: Attagene CIS-FACTORIAL HepG2 Assay for human Aryl Hydrocarbon Receptor (Ahr) (AID 2282930); conditions: HepG2 AhR cis-factorial reporter transcription; actives raise or lower the signal
In short: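 Values derive from bidirectional fitting against DMSO negative control. Underlying signal: cis-element reporter mRNA in transiently transfected HepG2, harvested 24 h post-dose and measured by RT-PCR plus capillary electrophoresis.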

[6] = ATG_AP_2_CIS: Attagene CIS-FACTORIAL HepG2 Assay for human Activator Protein 2 (AP-2) (AID 2282932); conditions: HepG2 AP-2 cis-reporter, Attagene transcription factor profiling; actives raise or lower the signal
In short: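 HepG2 cells were transiently transfected with multiple cis-promoter reporter transcription units and dosed for 24 h. Reporter mRNA was measured by RT-PCR with capillary electrophoresis fluorescence; bidirectional fits relative to DMSO baseline.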

[7] = ATG_BRE_CIS: Attagene CIS-FACTORIAL HepG2 Assay for human Bone Morphogenetic Protein (BMP) Response Element (BRE) (AID 2282933); conditions: HepG2 BMP response element reporter, Attagene transcription factor profiling; actives raise or lower the signal
In short: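 Read-out: reporter mRNA induction quantified by RT-PCR and capillary electrophoresis after 24 h chemical exposure of transfected HepG2 cells. Endogenous factor activity on the BMP response element; gain or loss fitted against DMSO baseline.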

[8] = target: Retinoic acid receptor alpha (Homo sapiens) (UniProt P10276); assay: ATG_DR5_RAR_CIS: Attagene CIS-FACTORIAL HepG2 Assay for human Retinoic Acid Receptor Alpha (RARE), DR5 submotif (AID 2282934); conditions: HepG2 Attagene cis-factorial RARE DR5 reporter, mRNA; actives raise or lower the signal;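 for AC50: reporter responds to endogenous RAR alpha beta and gamma in HepG2 not RARA alone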
In short: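 Endpoint fitted in both directions relative to DMSO as negative control. It reflects DR5 cis-element reporter mRNA induction in transiently transfected HepG2 cells, measured 24 h after dosing through RT-PCR and fluorescent capillary electrophoresis.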

[9] = target: Transcription factor E2F1 (Homo sapiens) (UniProt Q01094); assay: ATG_E2F_CIS: Attagene CIS-FACTORIAL HepG2 Assay for human E2F Transcription Factor 1 (AID 2282935); conditions: HepG2 Attagene cis-reporter, E2F reporter RNA transcripts; actives raise or lower the signal
In short: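 HepG2 cells transiently transfected with multiplexed cis-element reporter units, dosed for 24 h. Reporter mRNA measured by RT-PCR, 6-FAM primer-extension labeling, HpaI digestion and capillary electrophoresis; bidirectional fit versus DMSO baseline.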

[10] = ATG_E_Box_CIS: Attagene CIS-FACTORIAL HepG2 Assay for human Enhancer Box (E-box) (AID 2282936); conditions: HepG2 E-box cis-reporter transcription, actives raise or lower the signal
In short: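 HepG2 cells transiently transfected with multiplexed cis-element reporter units sensing endogenous transcription factor activity; 24 h compound exposure. Reporter mRNA measured by RT-PCR, 6-FAM primer extension, HpaI digestion and capillary electrophoresis; bidirectional fit versus DMSO.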

[11] = ATG_M_61_CIS: Attagene CIS-FACTORIAL HepG2 Assay for M61 Transcription Factor (Internal Marker) (AID 2282937); conditions: HepG2 Attagene CIS-FACTORIAL M61 internal marker reporter; actives raise or lower the signal
In short: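 Cells were transfected with reporter units under cis-regulatory promoters, treated with chemicals for 24 h, then lysed for RNA. Reporter transcripts were quantified by RT-PCR and capillary electrophoresis, and activity was fitted bidirectionally against DMSO.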

[12] = ATG_EGR_CIS: Attagene CIS-FACTORIAL HepG2 Assay for human Early Growth Response 1 (EGR1) (AID 2282938); conditions: HepG2 Attagene CIS-FACTORIAL EGR reporter mRNA; actives raise or lower the signal
In short: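 Endogenous TF activity in HepG2 liver cells was gauged through cis-promoter reporter constructs transiently transfected. After 24 h dosing, reporter mRNA was quantified by RT-PCR and capillary electrophoresis, and curves fitted in both directions versus DMSO.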

[13] = ATG_M_19_CIS: Attagene CIS-FACTORIAL HepG2 Assay for M19 Transcription Factor (Internal Marker) (AID 2282939); conditions: HepG2 Attagene CIS-FACTORIAL M19 internal marker reporter; actives raise or lower the signal
In short: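 Readout: fluorescent reporter-transcript fragments by capillary electrophoresis after RT-PCR. Human HepG2 liver cells carried transfected MRTU constructs reporting endogenous transcription-factor activity; exposure 24 h. Gain or loss of signal fitted relative to DMSO.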

[14] = ATG_Ets_CIS: Attagene CIS-FACTORIAL HepG2 Assay for human Erythroblast Transformation Specific (ETS) (AID 2282941); conditions: HepG2 ETS cis-reporter transcription, actives raise or lower the signal
In short: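 HepG2 cells transiently transfected with cis-promoter reporter transcription units were dosed for 24 h; reporter mRNA was measured by RT-PCR, 6-FAM primer extension, HpaI digestion and capillary electrophoresis, with bidirectional fitting against DMSO baseline.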

[15] = target: Hepatocyte nuclear factor 3-beta (Homo sapiens) (UniProt Q9Y261); assay: ATG_FoxA2_CIS: Attagene CIS-FACTORIAL HepG2 Assay for human Forkhead box A2 (FOXA2) (AID 2282942); conditions: HepG2 cis-reporter transcription factor activity, 24 h; actives raise or lower the signal
In short: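 Endogenous transcription factor activity was read in HepG2 cells carrying transiently transfected cis-promoter reporter units. After 24 h dosing, reporter mRNA was quantified by RT-PCR and capillary electrophoresis, and values fitted bidirectionally versus DMSO.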

[16] = ATG_FoxO_CIS: Attagene CIS-FACTORIAL HepG2 Assay for human Forkhead box O (FoxO) (AID 2282943); conditions: HepG2 Attagene cis-reporter, FoxO element, mRNA; actives raise or lower the signal
In short: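 Values reflect reporter mRNA induction or loss in HepG2 cells 24 h post-dosing, fitted bidirectionally with DMSO as negative control and baseline. Detection used RT-PCR and fluorescence capillary electrophoresis.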

[17] = ATG_GATA_CIS: Attagene CIS-FACTORIAL HepG2 Assay for human GATA Binding Protein (AID 2282944); conditions: HepG2 GATA cis-element reporter, Attagene multiplex mRNA; actives raise or lower the signal
In short: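 Read-out: fluorescent reporter mRNA fragments resolved by capillary electrophoresis after RT-PCR. Human liver HepG2 cells carried transiently transfected cis-regulated reporter constructs; chemicals incubated 24 h; gain or loss of signal fitted relative to DMSO.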

[18] = ATG_GLI_CIS: Attagene CIS-FACTORIAL HepG2 Assay for human Zinc Finger Protein GLI1 (AID 2282945); conditions: HepG2, Attagene cis-factorial reporter mRNA, GLI element; actives raise or lower the signal
In short: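 HepG2 cells transiently transfected with cis-promoter multiplexed reporter units report endogenous transcription factor activity. After 24 h chemical exposure, reporter mRNA was quantified by RT-PCR, 6-FAM labelling, HpaI digestion and capillary electrophoresis, with bidirectional fitting against DMSO.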

[19] = ATG_AP_1_CIS: Attagene CIS-FACTORIAL HepG2 Assay for human Activator Protein 1 (AP-1) (AID 2282931); conditions: HepG2 Attagene cis-factorial AP-1 reporter mRNA; actives raise or lower the signal
In short: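 Endogenous transcription-factor activity in human HepG2 liver cells is read through a cis-promoter reporter transcript, sampled 24 h after dosing. Detection uses RT-PCR with capillary electrophoresis; values come from bidirectional fitting relative to DMSO.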

Measured: AC50

Chain of CCAAT/enhancer-binding protein beta (Homo sapiens) (P17676 whole entry, looked up): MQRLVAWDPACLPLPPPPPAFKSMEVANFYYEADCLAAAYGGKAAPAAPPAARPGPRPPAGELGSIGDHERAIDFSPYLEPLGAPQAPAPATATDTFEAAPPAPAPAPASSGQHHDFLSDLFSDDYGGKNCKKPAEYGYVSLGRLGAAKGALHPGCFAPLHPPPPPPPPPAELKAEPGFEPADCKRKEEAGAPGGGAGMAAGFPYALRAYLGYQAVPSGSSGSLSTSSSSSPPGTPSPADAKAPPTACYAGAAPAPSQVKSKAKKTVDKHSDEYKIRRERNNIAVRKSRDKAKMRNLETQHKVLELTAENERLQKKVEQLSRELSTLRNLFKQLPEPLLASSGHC
Chain of Retinoic acid receptor alpha (Homo sapiens) (P10276 whole entry, looked up): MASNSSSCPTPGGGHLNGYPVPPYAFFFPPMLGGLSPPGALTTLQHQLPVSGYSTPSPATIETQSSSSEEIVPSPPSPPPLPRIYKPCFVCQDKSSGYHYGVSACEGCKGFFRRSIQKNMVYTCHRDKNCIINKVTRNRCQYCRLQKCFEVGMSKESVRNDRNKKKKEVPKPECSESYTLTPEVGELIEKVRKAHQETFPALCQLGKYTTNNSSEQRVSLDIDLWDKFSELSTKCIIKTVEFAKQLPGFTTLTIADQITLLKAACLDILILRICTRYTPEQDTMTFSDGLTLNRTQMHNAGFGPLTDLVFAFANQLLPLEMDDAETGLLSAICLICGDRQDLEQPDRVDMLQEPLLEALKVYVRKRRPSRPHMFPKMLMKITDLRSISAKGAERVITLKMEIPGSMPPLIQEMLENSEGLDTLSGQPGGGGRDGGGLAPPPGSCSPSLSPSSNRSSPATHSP
Chain of Aryl hydrocarbon receptor (Homo sapiens) (P35869 whole entry, looked up): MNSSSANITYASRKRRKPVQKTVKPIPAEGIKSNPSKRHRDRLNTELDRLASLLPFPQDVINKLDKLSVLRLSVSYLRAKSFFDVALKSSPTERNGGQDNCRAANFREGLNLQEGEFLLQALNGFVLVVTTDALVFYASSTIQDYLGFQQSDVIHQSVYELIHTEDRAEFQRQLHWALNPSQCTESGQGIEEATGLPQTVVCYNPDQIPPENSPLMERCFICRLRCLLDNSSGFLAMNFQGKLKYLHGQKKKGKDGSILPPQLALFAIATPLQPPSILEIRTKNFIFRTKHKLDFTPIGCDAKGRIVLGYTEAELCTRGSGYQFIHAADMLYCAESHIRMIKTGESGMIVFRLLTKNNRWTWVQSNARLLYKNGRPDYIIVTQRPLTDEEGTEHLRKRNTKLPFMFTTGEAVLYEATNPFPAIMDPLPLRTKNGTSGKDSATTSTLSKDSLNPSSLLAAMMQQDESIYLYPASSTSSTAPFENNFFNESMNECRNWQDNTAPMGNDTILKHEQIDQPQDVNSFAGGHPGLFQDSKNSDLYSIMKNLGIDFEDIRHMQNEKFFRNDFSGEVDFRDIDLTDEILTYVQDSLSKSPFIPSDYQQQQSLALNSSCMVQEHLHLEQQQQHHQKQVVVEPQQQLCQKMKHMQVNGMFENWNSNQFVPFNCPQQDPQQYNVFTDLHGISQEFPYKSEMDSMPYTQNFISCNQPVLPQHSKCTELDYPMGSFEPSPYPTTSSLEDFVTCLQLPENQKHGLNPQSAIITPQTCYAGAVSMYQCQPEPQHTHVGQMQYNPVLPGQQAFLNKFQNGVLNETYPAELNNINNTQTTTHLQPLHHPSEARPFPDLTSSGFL
Chain of Transcription factor E2F1 (Homo sapiens) (Q01094 whole entry, looked up): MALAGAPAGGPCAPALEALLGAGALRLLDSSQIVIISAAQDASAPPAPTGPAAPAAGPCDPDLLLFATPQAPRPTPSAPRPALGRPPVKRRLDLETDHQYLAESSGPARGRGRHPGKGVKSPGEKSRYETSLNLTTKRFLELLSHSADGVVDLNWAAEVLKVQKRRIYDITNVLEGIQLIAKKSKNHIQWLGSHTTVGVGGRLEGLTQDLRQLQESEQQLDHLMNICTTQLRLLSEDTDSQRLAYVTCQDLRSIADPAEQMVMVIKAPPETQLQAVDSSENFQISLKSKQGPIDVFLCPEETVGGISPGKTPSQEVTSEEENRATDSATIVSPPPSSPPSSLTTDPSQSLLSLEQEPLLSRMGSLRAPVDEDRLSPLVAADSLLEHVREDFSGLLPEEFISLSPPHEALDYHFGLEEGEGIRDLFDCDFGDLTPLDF
Chain of Hepatocyte nuclear factor 3-beta (Homo sapiens) (Q9Y261 whole entry, looked up): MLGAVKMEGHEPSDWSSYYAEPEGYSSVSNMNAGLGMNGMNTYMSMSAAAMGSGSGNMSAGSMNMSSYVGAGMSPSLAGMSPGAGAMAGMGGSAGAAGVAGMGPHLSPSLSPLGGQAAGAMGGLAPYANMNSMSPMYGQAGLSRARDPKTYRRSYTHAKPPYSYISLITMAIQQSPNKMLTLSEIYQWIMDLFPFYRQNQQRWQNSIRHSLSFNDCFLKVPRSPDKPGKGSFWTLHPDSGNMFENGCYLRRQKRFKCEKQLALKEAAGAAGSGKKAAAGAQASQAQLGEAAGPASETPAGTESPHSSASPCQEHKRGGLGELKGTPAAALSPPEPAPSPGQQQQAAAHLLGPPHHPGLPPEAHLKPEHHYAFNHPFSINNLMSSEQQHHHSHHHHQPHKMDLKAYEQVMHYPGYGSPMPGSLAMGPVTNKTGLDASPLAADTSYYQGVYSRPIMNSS

C=Cc1ccncc1
active: [2] 26.2 µM | [3] 100 µM | [8] 27 µM | [10] 46.1 µM | [12] 37.1 µM | [14] 57.3 µM | [16] 43.4 µM | [17] 22.7 µM
inactive: [1] | [4] | [5] | [6] | [7] | [9] | [11] | [13] | [15] | [18]

CCOC(=O)c1ccc(N)cc1
inactive: [1] | [2] | [3] | [4] | [5] | [19] | [7] | [8] | [9] | [10] | [11] | [12] | [13] | [15] | [16] | [17] | [18]

CC(C)OCCO
inactive: [1] | [2] | [3] | [4] | [5] | [6] | [7] | [8] | [9] | [10] | [11] | [12] | [13] | [14] | [15] | [16] | [17] | [18]

[O-]n1ccccc1=S.[O-]n1ccccc1=S.[Zn+2]
inactive: [1] | [2] | [3] | [4] | [5] | [19] | [7] | [9] | [11] | [12] | [14] | [15] | [16] | [17] | [18]
active: [10] 0.976 µM

CC(=O)C(C)O (stereo not drawn)
inactive: [1] | [2] | [3] | [4] | [5] | [19] | [7] | [8] | [9] | [10] | [11] | [12] | [13] | [14] | [15] | [16] | [17] | [18]

Cc1occc(=O)c1OC(=O)C(C)C
inactive: [1] | [2] | [3] | [4] | [5] | [6] | [7] | [8] | [9] | [10] | [11] | [12] | [13] | [14] | [15] | [16] | [17] | [18]

CCCCCCOC(=O)C(C)C
inactive: [1] | [2] | [3] | [4] | [5] | [6] | [7] | [8] | [9] | [10] | [11] | [12] | [13] | [14] | [15] | [16] | [17] | [18]
